Inconclusive results are not listed. Active and inactive are the calls of the source. Calls follow the shape of the dose curve; as a rule, active = well fitted inhibition curve with a large enough effect; inconclusive = small, poorly fitted or top-dose-only effect; inactive = flat fitted curve, though single readings scatter.
What was measured:
JCK = assay: qHTS profiling for inhibitors of Plasmodium falciparum proliferation (AID 504749);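 also: 0% = DMSO vehicle and full inhibition = artemisinin control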; details: P. falciparum in erythrocytes, SYBR Green DNA, 72 h; series mostly up to 28.7 µM
Method in brief: (§1)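 P. falciparum-infected erythrocytes (0.3% parasitemia, 2.5% hematocrit final) were exposed to compounds for 72 h at 37 C in 5% CO2, then lysed with SYBR Green buffer overnight at room temperature; parasite DNA fluorescence was normalized to artemisinin and DMSO controls.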

N140 = assay: as above; details: P. falciparum in erythrocytes, SYBR Green DNA, 72 h; series mostly up to 28.7 µM
Method in brief: as §1

P93_24 = assay: as above; details: P. falciparum in erythrocytes, SYBR Green DNA, 72 h; series mostly up to 28.7 µM
Method in brief: as §1

P94_40 = assay: as above; details: P. falciparum in erythrocytes, SYBR Green DNA, 72 h; series mostly up to 28.7 µM
Method in brief: as §1

PAD = assay: as above; details: P. falciparum in erythrocytes, SYBR Green DNA, 72 h; series mostly up to 28.7 µM
Method in brief: as §1

PC15 = assay: as above; details: P. falciparum in erythrocytes, SYBR Green DNA, 72 h; series mostly up to 28.7 µM
Method in brief: as §1

PC26 = assay: as above; details: P. falciparum in erythrocytes, SYBR Green DNA, 72 h; series mostly up to 28.7 µM
Method in brief: as §1

PC49 = assay: as above; details: P. falciparum in erythrocytes, SYBR Green DNA, 72 h; series mostly up to 28.7 µM
Method in brief: as §1

SC27B = assay: as above; details: P. falciparum in erythrocytes, SYBR Green DNA, 72 h; series mostly up to 28.7 µM
Method in brief: as §1

TAB109 = assay: as above; details: P. falciparum in erythrocytes, SYBR Green DNA, 72 h; series mostly up to 28.7 µM
Method in brief: as §1

TAB113 = assay: as above; details: P. falciparum in erythrocytes, SYBR Green DNA, 72 h; series mostly up to 28.7 µM
Method in brief: as §1

W2 = assay: as above; details: P. falciparum in erythrocytes, SYBR Green DNA, 72 h; series mostly up to 28.7 µM
Method in brief: as §1

CRL-7250 = normal cell line; assay: Cytotoxic Profiling of Annotated Libraries Using Quantitative High-Throughput Screening (AID 1296008); details: Five cell lines viability, CellTiter-Glo ATP luminescence, 48-72 h; max response: active compounds read low; as to max response: % is scaled to controls: 0 for no effect and ±100 for the full control effect
Method in brief: (§2)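 Compounds were pin-transferred onto cells and incubated 48 or 72 hr at 37 degree Celsius, 95% humidity. CellTiter-Glo was added, plates sat 10 min at room temperature, then ATP-coupled luminescence was imaged as the viability read-out.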

HEK293 = assay: as above; details: Five cell lines viability, CellTiter-Glo ATP luminescence, 48-72 h; max response: active compounds read low
Method in brief: as §2

HaCat [1] = assay: as above; details: Five cell lines viability, CellTiter-Glo ATP luminescence, 48-72 h; max response: active compounds read low
Method in brief: as §2

KB-3-1 = assay: as above; details: Five cell lines viability, CellTiter-Glo ATP luminescence, 48-72 h; max response: active compounds read low
Method in brief: as §2

NIH3T3 = assay: as above; details: Five cell lines viability, CellTiter-Glo ATP luminescence, 48-72 h; max response: active compounds read low
Method in brief: as §2

HACAT [2] = assay: qHTS assay to identify novel small-molecules to repurpose for Merkel cell carcinoma treatment (AID 1296009); details: MCC and control cell lines, CellTiter-Glo viability, 72 h; at 44.8 µM (top of the series) unless noted
Method in brief: (§3)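 Cells exposed to NPC (8-point) and MIPE (11-point) compound dilutions for 72 hr at 37 degree celsius; viability read by CellTiter-Glo luminescence, normalized to no-cell and DMSO in-plate controls.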

TAB165 = assay: qHTS profiling for inhibitors of Plasmodium falciparum proliferation (AID 504749);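 also: 0% = DMSO vehicle and full inhibition = artemisinin control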; details: P. falciparum in erythrocytes, SYBR Green DNA, 72 h; series mostly up to 28.7 µM
Method in brief: as §1

HEK293T = assay: qHTS assay to identify novel small-molecules to repurpose for Merkel cell carcinoma treatment (AID 1296009); details: MCC and control cell lines, CellTiter-Glo viability, 72 h; at 44.8 µM (top of the series) unless noted
Method in brief: as §3
Also: nearly all actives have a fitted effect of over 60% in size.

Cc1scc2c1N(C(=O)CN1CCN(C)CC1)c1ccccc1NC2=O
inactive: Potency (JCK) | Potency (N140) | Potency (P93_24) | Potency (P94_40) | Potency (PAD) | Potency (PC15) | Potency (PC26) | Potency (PC49) | Potency (SC27B) | Potency (TAB109) | Potency (TAB113) | Potency (W2) | max response (CRL-7250) -1.88% | max response (HEK293) -0.369% | outcome (HaCat [1]) | max response (KB-3-1) 6.97% | max response (NIH3T3) -7.24% | outcome (HACAT [2])

CC(=O)OCC1=C(C(=O)O)N2C(=O)[C@@H](NC(=O)Cc3cccs3)[C@H]2SC1
inactive: Potency (JCK) | Potency (N140) | Potency (P93_24) | Potency (P94_40) | Potency (PAD) | Potency (PC15) | Potency (PC26) | Potency (PC49) | Potency (SC27B) | Potency (TAB109) | Potency (TAB113) | Potency (TAB165) | Potency (W2) | max response (CRL-7250) 1.94% | max response (HEK293) -2.75% | outcome (HaCat [1]) | max response (KB-3-1) 1.19% | outcome (NIH3T3) | outcome (HACAT [2])

C[N+](C)(C)CCOC(=O)CCC(=O)OCC[N+](C)(C)C
inactive: Potency (JCK) | Potency (N140) | Potency (P93_24) | Potency (P94_40) | Potency (PAD) | Potency (PC15) | Potency (PC26) | Potency (PC49) | Potency (SC27B) | Potency (TAB109) | Potency (TAB113) | Potency (TAB165) | Potency (W2) | max response (CRL-7250) 1.65% | max response (HEK293) 4.43% | outcome (HaCat [1]) | max response (KB-3-1) 1.17% | outcome (NIH3T3) | outcome (HACAT [2])

CCCNC(C)C(=O)Nc1ccccc1C (stereo not drawn)
inactive: max response (CRL-7250) -2.89% | max response (HEK293) 1.1% | outcome (HaCat [1]) | max response (KB-3-1) 7.86% | max response (NIH3T3) -0.782% | outcome (HACAT [2])

NC/C=C/C(=O)O
inactive: Potency (JCK) | Potency (N140) | Potency (P93_24) | Potency (P94_40) | Potency (PAD) | Potency (PC15) | Potency (PC26) | Potency (PC49) | Potency (SC27B) | Potency (TAB109) | Potency (TAB113) | Potency (TAB165) | Potency (W2) | max response (CRL-7250) -5.1% | outcome (HEK293) | outcome (HaCat [1]) | max response (KB-3-1) 3.52% | max response (NIH3T3) -7.89% | outcome (HACAT [2]) | outcome (HEK293T)

NC(Cc1ccc(Cl)cc1)C(=O)O (stereo not drawn)
inactive: Potency (JCK) | Potency (N140) | Potency (P93_24) | Potency (P94_40) | Potency (PAD) | Potency (PC15) | Potency (PC26) | Potency (PC49) | Potency (SC27B) | Potency (TAB109) | Potency (TAB113) | Potency (TAB165) | Potency (W2) | max response (CRL-7250) -4.47% | outcome (HEK293) | outcome (HaCat [1]) | max response (KB-3-1) -13.5% | max response (NIH3T3) 4.7% | outcome (HACAT [2]) inactive [at 0.588 µM] | outcome (HEK293T) inactive [at 0.588 µM]

CO[C@@]1(NC(=O)CSCC#N)C(=O)N2C(C(=O)O)=C(CSc3nnnn3C)CS[C@@H]21
inactive: max response (CRL-7250) 2.03% | max response (HEK293) -2.42% | outcome (HaCat [1]) | max response (KB-3-1) 1.86% | max response (NIH3T3) -0.696% | outcome (HACAT [2])
